# High-throughput results: PubChem, NMMLSC
# BoNT A protease: inhibitors of Botulinum neurotoxin A light chain protease; multiplex microsphere protease substrate cleavage, flow cytometry; inhibition, % at 10 µM; 360,000 compounds, 0.17% hits; further: plate controls were buffer without enzyme for full effect and enzyme alone for no effect
# Autofluor counter: counter-screen for toxin protease inhibitors: compound fluorescence. compound autofluorescence counterscreen, microsphere flow cytometry; stronger effect = higher value. fluorescence intensity (concentration not given with the values). 360,000 compounds, 3.1% hits. AID 624483; in the data active means fluorescence intensity above about 16000; inconclusive means no clear call, values can overlap the other calls
# BoNT F protease: inhibitors of Botulinum neurotoxin F light chain protease; Multiplex microsphere protease cleavage assay, flow cytometry; inhibition, % at 10 µM; 360,000 compounds, 0.22% hits; AID 588497; in the data active means inhibition above about 35%, passing the limit was not always enough; inconclusive means no clear call, values can overlap the other calls; further: plate controls were buffer without enzyme for full effect and enzyme alone for no effect
# Anthrax LF prot: blocks Bacillus anthracis lethal factor protease; multiplex microsphere protease cleavage assay, LF; 360,000 compounds, 0.12% hits; inhibition, % at 10 µM; P15917; AID 588501; further: plate controls were buffer without enzyme for full effect and enzyme alone for no effect
# Target sequence (P15917 whole entry, looked up): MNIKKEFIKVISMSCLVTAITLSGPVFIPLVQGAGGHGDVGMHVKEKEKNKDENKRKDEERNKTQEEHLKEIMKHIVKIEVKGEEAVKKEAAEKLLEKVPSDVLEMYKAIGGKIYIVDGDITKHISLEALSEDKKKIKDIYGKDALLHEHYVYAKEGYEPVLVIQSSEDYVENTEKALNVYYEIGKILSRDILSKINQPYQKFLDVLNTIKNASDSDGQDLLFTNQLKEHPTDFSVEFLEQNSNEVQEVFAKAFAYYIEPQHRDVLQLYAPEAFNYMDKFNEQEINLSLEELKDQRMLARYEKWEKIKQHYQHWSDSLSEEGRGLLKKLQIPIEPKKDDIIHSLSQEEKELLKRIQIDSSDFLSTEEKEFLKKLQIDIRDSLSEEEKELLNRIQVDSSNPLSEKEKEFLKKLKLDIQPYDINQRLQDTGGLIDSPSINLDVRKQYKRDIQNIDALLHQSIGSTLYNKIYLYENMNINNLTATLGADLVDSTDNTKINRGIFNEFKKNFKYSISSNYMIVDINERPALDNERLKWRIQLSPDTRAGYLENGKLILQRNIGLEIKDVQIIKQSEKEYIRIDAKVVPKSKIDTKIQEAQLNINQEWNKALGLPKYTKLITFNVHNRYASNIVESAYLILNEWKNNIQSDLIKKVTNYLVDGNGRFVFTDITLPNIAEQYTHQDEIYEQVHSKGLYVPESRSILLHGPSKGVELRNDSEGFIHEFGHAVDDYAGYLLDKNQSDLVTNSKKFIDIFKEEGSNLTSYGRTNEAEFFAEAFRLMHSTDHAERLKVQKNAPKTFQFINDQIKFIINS
# Active calls of the source: *; ? = inconclusive. Compounds with a hit are over-represented: about 3.5% of the library has one in this group of screens. Unless noted, no stated cut-off is given here; in the data, active means inhibition above about 30%; inconclusive means no clear call, values can overlap the other calls; inactive means below that.
SMILES,BoNT A protease,Autofluor counter,BoNT F protease,Anthrax LF prot
Cc1cccc(N=c2c([N+](=O)[O-])nn(-c3ccc(Cl)cc3)n2O)c1,0,5084,-1,-11
CC(CCl)n1c(=O)c2ccccc2n1C(=O)c1ccccc1 (stereo not drawn),0,4487,1,-2
Cn1c(=O)n(CC(=O)NCc2cccnc2)c2ccccc21,-2,24061*,-3,-2
CCn1c(COc2cccc(OC)c2)nnc1SCC(=O)Nc1cc(OC)ccc1OC,-2,23149*,-4,-10
COc1ccccc1C(=O)NC(=O)COC(=O)c1ccc([N+](=O)[O-])cc1,0,5158,-9,1
COCC(C)NC(C(=O)Nc1ccc(C)c(Cl)c1)c1ccccc1 (stereo not drawn),?,21763*,1,-3
Cc1nc(N)[nH]c(=O)c1CCC(=O)OCC(C)C,-2,23221*,-3,-2
CN(C(=O)c1ccccc1)C1c2c(ccc3ccccc23)OCC1CO (stereo not drawn),-4,3863,-23,1
OCCSc1ncnc2c1oc1ccccc12,0,2567,-4,7
COc1ccc(C(C)(O)c2nc(-c3cccc(O)c3)cs2)cc1 (stereo not drawn),0,2898,-3,-1
O=C1Nc2ccccc2C1=Nc1ccc(F)cc1,-1,2953,16,4
Cc1nn(CC(=O)N(C)C)c(C)c1S(=O)(=O)N1CCOCC1,2,5480,-6,1
CN1OC[C@@H]2CN(Cc3ccccc3)[C@H](c3cccc(Oc4ccccc4)c3)C[C@@H]21,0,3540,-4,-10
COC(=O)CCS(=O)(=O)c1nc(-c2ccccc2)cc(C(F)(F)F)n1,2,21982*,2,-1
CCOC(=O)[C@]12CCC=C1N(Cc1ccc(Cl)cc1Cl)C(=O)[C@H](CC(=O)NCCCN1CCCC1=O)C2,0,4171,1,-2
CN(c1ccccc1)S(=O)(=O)c1cccc(C(=O)NC2CCCC2)c1,0,3498,-1,1
O=C(Nc1nnc(-c2ccccc2)s1)c1cccc(S(=O)(=O)N2CCOCC2)c1,0,2968,4,0
COC(=O)c1cc2occc2n1Cc1ccc(Cl)cc1,1,22264*,-1,-6
COc1ccc(S(=O)(=O)NCCOc2ccccc2)cc1-n1cnnn1,-1,4706,1,5
O=c1c2c([nH]c3ccccc13)CCCCCC2,?,22192*,-3,-6
CCCCC1(C)NC(=O)N(CC(=O)Nc2ccc(Cl)cc2C)C1=O (stereo not drawn),1,2941,7,-2
Cc1ccc(NC(=O)CS(=O)CC(=O)NC(C)CCc2ccco2)cc1Cl (stereo not drawn),1,23396*,0,-2
CCOC(=O)c1c(C)c(C)n2c1NC(=O)C2,0,5458,1,-8
O=C(O)c1ccc(OCCN2CCCC2=O)cc1,-51,19644*,-279,-35
c1ccc2c(NC3CCCC3)nnc(NC3CCCC3)c2c1,2,3938,-4,2
SMILES,BoNT A protease,Autofluor counter,BoNT F protease,Anthrax LF prot
CC1CCCN(C(=O)CSc2nc3ncccc3[nH]2)C1 (stereo not drawn),1,3157,3,-2
Cc1ccccc1N1CCN(CCN2C(=O)CC(=C3c4ccccc4-c4ccccc43)C2=O)CC1,0,16193*,-5,-2
Cc1cc2nc(SCC(=O)Nc3nonc3C)c3c(c2cc1C)CCCC3,?,22694*,3,0
Cc1cccc(C(=O)NCc2nnc(SCC(=O)NC3CCCC3)n2C)c1,-1,5625,-2,-4
CC1CCCCC12NC(=O)N(CC(=O)Nc1cccnc1)C2=O (stereo not drawn),0,3459,-4,-1
CCOC(=O)N1CCN(C(=S)NC)CC1,-1,3344,4,2
O=C(CN1CCN(CCN2C(=O)c3cccc4cccc(c34)C2=O)CC1)c1ccc(F)cc1,5,22837*,1,6
Cc1nnc(SCC(=O)N2CCOCC2)s1,?,19625*,1,-1
CC(C)c1ccc(CN2CCC2(C)C(=O)Nc2cccc(Oc3ccccc3)c2)cc1 (stereo not drawn),0,3991,-7,0
CCOc1ccccc1NC(=O)c1ccccc1-c1ccccc1,2,4073,?,1
N#Cc1c(NC(=S)NC(=O)Cc2cccs2)sc2c1CCCCC2,5,20268*,7,-4
O=C(CN(Cc1ccccc1)S(=O)(=O)c1ccc(Br)cc1)NCc1ccco1,-5,23735*,-9,-7
CCN(CC(=O)Nc1ccc(OC)cc1)C(=O)Cc1cccs1,5,4497,8,0
NNC(=O)c1[nH]c(-c2ccccc2)cc1-c1ccccc1,-2,3799,?,7
